Results taken from PubChem BioAssay (Tox21).
Records with an inconclusive call do not appear. Active and inactive are the calls of the source. Unless noted, the call rests on the fitted dose curve; in most records, active means well fitted curve in the direction sought with a large enough effect in the repeat runs; inconclusive means weak or mixed curves; inactive means no such curve, though single readings can be large; an effect the other way counts as inactive or inconclusive.

Legend:
[1] = qHTS assay to identify small molecule agonists of the constitutive androstane receptor (CAR) signaling pathway - cell viability counter screen (AID 1224836); further: nearly all actives have a fitted effect of over 45% in size; further: potency means the concentration at half of the fitted maximal effect
Method in brief: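 HepG2-CYP2B6-hCAR, 2500 cells/well, 4 h pre-incubation; cpd 15 conc + PK11195 0.75 uM final; 23 h, 37 C/5% CO2; CellTiter-Fluor, fluorescence.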

[2] = qHTS assay to identify small molecule antagonists of the constitutive androstane receptor (CAR) signaling pathway - cell viability counter screen (AID 1224837); further: nearly all actives have a fitted effect of over 45% in size; further: potency means the concentration at half of the fitted maximal effect
Method in brief: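 To flag cytotoxic false antagonists, HepG2 hCAR/CYP2B6-2.2kb cells were treated 23 hr with 15-concentration compound series and 50 nM CITCO at 37 C/5% CO2; CellTiter-Fluor fluorescence was the measured end point.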

[3] = molecular target: Nuclear receptor subfamily 1 group I member 3 (Homo sapiens) (UniProt Q14994); assay: qHTS assay to identify small molecule antagonists of the constitutive androstane receptor (CAR) signaling pathway (AID 1224838);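 further: HepG2 cells stably expressing hCAR with CYP2B6 luciferase reporter stimulated by CITCO; nearly all actives have a fitted effect of over 40% in size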; further: potency means the concentration at half of the fitted maximal effect
Sequence of Nuclear receptor subfamily 1 group I member 3 (Homo sapiens) (Q14994 whole entry, looked up): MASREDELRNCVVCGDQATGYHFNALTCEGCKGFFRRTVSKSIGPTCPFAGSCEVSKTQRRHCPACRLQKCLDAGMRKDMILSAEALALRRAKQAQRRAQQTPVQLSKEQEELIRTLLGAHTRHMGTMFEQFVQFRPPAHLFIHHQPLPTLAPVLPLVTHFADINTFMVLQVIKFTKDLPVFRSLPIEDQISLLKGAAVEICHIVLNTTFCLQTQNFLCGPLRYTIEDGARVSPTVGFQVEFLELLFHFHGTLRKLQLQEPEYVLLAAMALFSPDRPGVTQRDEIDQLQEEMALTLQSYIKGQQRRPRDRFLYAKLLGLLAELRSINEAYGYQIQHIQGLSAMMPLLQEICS
Method in brief: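 Human hepatoma HepG2 cells expressing hCAR and a CYP2B6 promoter (2.2 kb) luciferase construct; compound titration (15 points) with 50 nM CITCO final, 24 h at 37 C/5% CO2; luminescence via ONE-Glo after 30 min at room temperature.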

[4] = molecular target: Nuclear receptor subfamily 1 group I member 3 (Homo sapiens) (UniProt Q14994); assay: qHTS assay to identify small molecule agonists of the constitutive androstane receptor (CAR) signaling pathway (AID 1224839); further: nearly all actives have a fitted effect of over 15% in size; further: potency means the concentration at half of the fitted maximal effect;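 on activation: HepG2 cells stably carrying human CAR and a CYP2B6 luciferase reporter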
Method in brief: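 HepG2-CYP2B6-hCAR cells, 2500/well, 4 h pre-incubation; compounds 15 conc.; PK11195 0.75 uM final; 24 h, 37 C/5% CO2; ONE-Glo luciferase read.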

[5] = qHTS assay to identify small molecule antagonists of the estrogen related receptor signaling pathway with the pleiotropic PPARgamma coactivator (PGC) from Tox21 10K library - cell viability counter screen (AID 1224840; active means well fitted cell-killing curve with a large enough effect in the repeat runs, not every such curve was filed as active; further: nearly all actives have a fitted effect of over 40% in size; further: potency means the concentration at half of the fitted maximal effect)
Method in brief: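 Seeded PGC/ERR cells (2,000/well, 6 h, 37 C/5% CO2) get compound by pin tool; 17.5 h incubation at 37 C; CellTiter-Fluor added, 30 min, fluorescence measured.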

[6] = qHTS assay to identify small molecule antagonists of the estrogen related receptor signaling pathway with the pleiotropic PPARgamma coactivator (PGC) from Tox21 10K library (AID 1224841; call rule not given here; further: actives are mostly falling curves and most rising ones were filed inactive; nearly all actives have a fitted effect of over 50% in size; further: potency means the concentration at half of the fitted maximal effect)
Method in brief: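 Test chemicals dissolved in DMSO were applied to pre-incubated (6 h) PGC/ERR cells at 2,000 cells/well for an 18 h, 37 C treatment; reporter luminescence was then read using One-Glo.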

[7] = qHTS assay to identify small molecule agonists of the estrogen related receptor signaling pathway with the pleiotropic PPARgamma coactivator (PGC) from Tox21 10K library (AID 1224842); further: nearly all actives have a fitted effect of over 15% in size
Method in brief: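 PGC/ERR reporter cells (NTP line) were seeded 2,000 per well, rested 6 h at 37 C/5% CO2, then pin-dosed with compounds in DMSO for 18 h at 37 C; luciferase read by One-Glo luminescence after 30 min at room temperature.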

[8] = molecular target: Thyrotropin receptor (Homo sapiens) (UniProt P16473); assay: qHTS assay to identify small molecule agonists of the thyroid stimulating hormone receptor (TSHR) signaling pathway (AID 1224843; calls by dose curve; further: nearly all actives have a fitted effect of over 45% in size)
Sequence of Thyrotropin receptor (Homo sapiens) (P16473 whole entry, looked up): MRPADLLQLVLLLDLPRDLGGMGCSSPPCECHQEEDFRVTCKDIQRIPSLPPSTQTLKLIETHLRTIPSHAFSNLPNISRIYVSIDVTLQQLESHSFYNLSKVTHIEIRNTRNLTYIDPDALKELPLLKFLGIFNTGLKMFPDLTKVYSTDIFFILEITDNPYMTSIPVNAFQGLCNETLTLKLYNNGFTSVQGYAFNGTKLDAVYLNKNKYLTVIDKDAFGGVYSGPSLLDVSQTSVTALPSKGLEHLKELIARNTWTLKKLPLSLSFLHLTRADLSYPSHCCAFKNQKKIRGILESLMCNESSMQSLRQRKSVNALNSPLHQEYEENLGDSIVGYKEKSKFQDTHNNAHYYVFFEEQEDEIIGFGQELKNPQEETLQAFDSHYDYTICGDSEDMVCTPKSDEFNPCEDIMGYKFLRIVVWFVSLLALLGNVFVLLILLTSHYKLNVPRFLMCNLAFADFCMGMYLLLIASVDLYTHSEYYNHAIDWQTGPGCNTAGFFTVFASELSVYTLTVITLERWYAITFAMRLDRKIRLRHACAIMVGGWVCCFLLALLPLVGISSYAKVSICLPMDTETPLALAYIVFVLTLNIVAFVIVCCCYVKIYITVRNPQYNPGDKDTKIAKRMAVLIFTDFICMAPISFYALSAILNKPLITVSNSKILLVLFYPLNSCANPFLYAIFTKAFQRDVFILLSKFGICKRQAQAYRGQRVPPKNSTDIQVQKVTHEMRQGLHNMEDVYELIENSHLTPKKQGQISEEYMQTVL
Method in brief: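 Using 15 concentrations per compound in triplicate, cAMP production was monitored in TSHR-HEK293 cells after 30 min compound incubation at RT; HTRF reagents followed, with fluorescence intensity recorded after 1 h.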

[9] = qHTS assay to identify small molecule agonists of the hypoxia (HIF-1) signaling pathway - cell viability counter screen (AID 1224844; calls by dose curve; further: nearly all actives have a fitted effect of over 50% in size)
Method in brief: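 HRE-bla ME-180; 0.5% dFBS; cpd 17 h, 37C, 5% CO2; CellTiter-Glo lum., 30 min RT, post-FRET read, same wells.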

[10] = qHTS assay to identify small molecule agonists of H2AX (AID 1224845; active means well fitted activation curve with a large enough effect in the signal ratio in the repeat runs, not every such curve was filed as active; the % refers to the signal ratio)
Method in brief: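 Wild-type CHO-K1 cells plated overnight, then exposed 3 hr at 37C to compounds at 15 concentrations (0.76% DMSO). Lysed, then HTRF anti-pH2AX(S139)-cryptate/anti-H2AX-d2 detection after 24 hr at room temperature; emissions 665 and 620 nm.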

[11] = qHTS assay to identify small molecule agonists of the hypoxia (HIF-1) signaling pathway (AID 1224846; active means well fitted activation curve with a large enough effect in the signal ratio in the repeat runs, not every such curve was filed as active; the % refers to the signal ratio)
Method in brief: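 Reporter induction in HRE-bla ME-180 cells is taken as agonism: cells sit 5 hrs after plating, receive compounds or DMSO only, incubate 17 hrs at 37C under 5% CO2, and are loaded with CCF4-AM for beta-lactamase FRET measurement.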

[12] = qHTS assay to identify small molecule agonists of H2AX - cell viability counter screen (AID 1224847; calls by dose curve; further: nearly all actives have a fitted effect of over 30% in size; further: potency means the concentration at half of the fitted maximal effect)
Method in brief: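 Cells plated first: CHO-K1, 1000 per well in 10% FBS medium, incubated overnight at 37C. Then 15-point compound titration added (final DMSO 0.76%) for 3 hr. Finally CellTiter-Glo added and luminescence read.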

[13] = qHTS assay to identify small molecule antagonists of the estrogen related receptor (ERR) signaling pathway from Tox21 library (AID 1224848); further: nearly all actives have a fitted effect of over 50% in size; further: potency means the concentration at half of the fitted maximal effect
Method in brief: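 Tox21 10K compounds in DMSO tested for ERR pathway antagonism in NTP's ERR cell line; 18 h, 37 C exposure; ONE-Glo luminescence.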

[14] = qHTS assay to identify small molecule agonists of the estrogen related receptor (ERR) signaling pathway from Tox21 library (AID 1224849; calls by dose curve; further: nearly all actives have a fitted effect of over 15% in size); settings: ERR reporter cell line, ONE-Glo luciferase, 18 h; at 92.4 µM (top of the series) unless noted
Method in brief: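 Tox21 compounds tested for ERR agonism in an NTP reporter cell line: 18 h treatment at 37 C, then ONE-Glo luminescence.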

[15] = qHTS RealTime-Glo MT Cell Viability Assay in HepG2 cells - 24 hour (AID 1224867); further: nearly all actives have a fitted effect of over 50% in size
Method in brief: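 qHTS, HepG2, 600 cells/well, RealTime-Glo (NanoLuc + prosubstrate) added with cells; 5 h preincubation; DMSO compound addition; 37 C; luminescence at 0/8/16/24/32/40 h.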

[16] = qHTS RealTime-Glo MT Cell Viability Assay in HEK293 cells - 32 hour (AID 1224868); further: nearly all actives have a fitted effect of over 50% in size; further: potency means the concentration at half of the fitted maximal effect
Method in brief: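 Assay medium contained NanoLuc luciferase plus cell-permeant prosubstrate, added with HEK293 cells at 600 cells/well. After 5 h at 37 C/5% CO2 compounds were added; plates stayed at 37 C for 40 h with serial luminescence reads.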

[17] = A CellTox Green Cytotoxicity Assay to monitor cytotoxicity in HEK293 cells - 0 hour (AID 1224869); further: nearly all actives have a fitted effect of over 50% in size
Method in brief: (§1)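 Tox21 screen in HEK293: membrane-impermeant cyanine dye fluoresces on binding dead-cell DNA; compound pinned 5 h post-seeding, plates held at 37 C, signal read repeatedly through 40 h.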

[18] = A CellTox Green Cytotoxicity Assay to monitor cytotoxicity in HEK293 cells - 40 hour (AID 1224871); further: nearly all actives have a fitted effect of over 45% in size; further: potency means the concentration at half of the fitted maximal effect
Method in brief: as §1

[19] = qHTS RealTime-Glo MT Cell Viability Assay in HepG2 cells - 40 hour (AID 1224870); further: nearly all actives have a fitted effect of over 50% in size
Method in brief: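 HepG2 cells mixed with RealTime-Glo MT reagents (NanoLuc plus cell-permeant prosubstrate) were seeded at 600 cells/well, incubated 5 h at 37 C/5% CO2, then pinned with compounds in DMSO; nonlytic luminescence tracked viability during 40 h treatment.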
On the % scale 0 is the no-effect control and ±100 the full control effect.

Cc1ccc(C(=O)Cl)cc1
inactive: Potency [1] | Potency [2] | Potency [3] | Potency [4] | Potency [5] | Potency [6] | Potency [7] | Potency [8] | Potency [9] | Potency [10] | outcome [11] | Potency [12] | Potency [13] | activity change, positive = activation [14] 7.48% | Potency [15] | Potency [16] | Potency [17] | Potency [18]

ClC(Cl)=C(Cl)Cl
inactive: Potency [1] | Potency [2] | Potency [3] | Potency [4] | Potency [5] | Potency [8] | Potency [9] | Potency [10] | outcome [11] | Potency [12] | Potency [15] | Potency [16] | Potency [17] | Potency [19] | Potency [18]

Nc1ccc(Sc2ccc(N)cc2)cc1
active: Potency [4] 34.4 µM
inactive: Potency [1] | Potency [2] | Potency [3] | Potency [5] | Potency [7] | Potency [8] | Potency [9] | outcome [11] | Potency [12] | Potency [13] | activity change, positive = activation [14] 9.92% | Potency [15] | Potency [16] | Potency [17] | Potency [18]

COP(=S)(OC)Oc1cc(Cl)c(Br)cc1Cl
inactive: Potency [1] | Potency [2] | Potency [3] | Potency [5] | Potency [8] | Potency [9] | Potency [10] | Potency [15] | Potency [16] | Potency [17] | Potency [19]
active: Potency [4] 54.5 µM

CCOC(=O)OC1=C(c2cc(C)ccc2C)C(=O)NC12CCC(OC)CC2 (stereo not given)
inactive: Potency [1] | Potency [2] | Potency [3] | Potency [4] | Potency [5] | Potency [9] | Potency [10] | outcome [11] | Potency [12] | Potency [15] | Potency [16] | Potency [17] | Potency [19]

CCCCCCCCCCCCBr
inactive: Potency [1] | Potency [2] | Potency [3] | Potency [4] | Potency [5] | Potency [8] | Potency [10] | outcome [11] | Potency [12] | Potency [15] | Potency [16] | Potency [17] | Potency [18]

CCOCn1c(-c2ccc(Cl)cc2)c(C#N)c(Br)c1C(F)(F)F
inactive: Potency [4] | Potency [17]
active: Potency [1] 4.33 µM | Potency [2] 4.33 µM | Potency [3] 4.86 µM | Potency [5] 5.45 µM | Potency [12] 2.53 µM | Potency [16] 4.36 µM

CC(Cc1ccc(C(C)(C)C)cc1)CN1C[C@@H](C)O[C@@H](C)C1 (stereo not given in full)
inactive: Potency [1] | Potency [2] | Potency [3] | Potency [4] | Potency [5] | Potency [6] | Potency [7] | activity change, positive = activation [14] -8.81% | Potency [15] | Potency [16] | Potency [17] | Potency [19]
active: Potency [12] 63.5 µM | Potency [18] 49 µM

ClCc1ccccc1CCl
inactive: Potency [1] | Potency [2] | Potency [3] | Potency [4] | Potency [5] | Potency [8] | Potency [10] | Potency [12] | Potency [15] | Potency [17] | Potency [19]
active: Potency [18] 49 µM

c1ccc(OCC2CO2)cc1 (stereo not given)
inactive: Potency [1] | Potency [2] | Potency [3] | Potency [4] | Potency [5] | Potency [8] | Potency [9] | Potency [10] | outcome [11] | Potency [12] | Potency [15] | Potency [17]

CC(=O)C(Cl)(Cl)Cl
inactive: Potency [4] | Potency [7] | Potency [8] | Potency [9] | Potency [10] | activity change, positive = activation [14] -67.8% | Potency [15] | Potency [17] | Potency [19] | Potency [18]
active: Potency [1] 16.6 µM | Potency [2] 20.9 µM | Potency [3] 23.5 µM | Potency [5] 23.5 µM | Potency [6] 8.34 µM | Potency [12] 30.8 µM | Potency [13] 5.9 µM

CCCCCCCCCBr
inactive: Potency [1] | Potency [2] | Potency [3] | Potency [4] | Potency [5] | Potency [8] | Potency [9] | Potency [10] | outcome [11] | Potency [12] | Potency [15] | Potency [16] | Potency [17] | Potency [18]

C[As+](C)(C)CC(=O)[O-]
inactive: Potency [1] | Potency [2] | Potency [3] | Potency [4] | Potency [5] | Potency [7] | Potency [8] | Potency [9] | Potency [10] | outcome [11] | Potency [12] | Potency [13] | activity change, positive = activation [14] 5.87% | Potency [15] | Potency [16] | Potency [17] | Potency [18]

FC(F)(F)c1cccc(C2=CCN(CCc3ccc4ccccc4c3)CC2)c1
inactive: Potency [1] | Potency [2] | Potency [3] | Potency [4] | Potency [5] | Potency [6] | Potency [7] | Potency [10] | outcome [11] | Potency [13] | activity change, positive = activation [14] -0.643% [at 42.5 µM] | Potency [15] | Potency [17] | Potency [18]
